Data from PubChem BioAssay (NCI).
The panel holds about 79,000 compounds, 15% with a hit somewhere; the sample as a whole holds those more often. Active and inactive are the calls of the source. No stated cut-off is given here; in the data, active means growth inhibition above about 70%; inactive means the rest.

What was measured:
[1] = NCI Yeast Anticancer Drug Screen. Data for the rad14 strain (AID 159);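 further: 0% = growth of vehicle-treated control cultures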; details: S. cerevisiae rad14 strain growth inhibition, active compounds read high
Method in brief: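 Vehicle-treated cultures served as the baseline for growth inhibition of a DNA repair-mutant yeast strain exposed to each compound.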

[2] = NCI Yeast Anticancer Drug Screen. Data for the sgs1 mgt1 strain (AID 161);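 further: 0% = growth of cultures given vehicle only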; details: S. cerevisiae sgs1 mgt1 strain, active compounds read high
Method in brief: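 Compounds are added to genetically altered yeast, and growth is compared with cultures given vehicle alone to give percent inhibition.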

[3] = NCI Yeast Anticancer Drug Screen. Data for the CLN2oe strain (AID 163);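 further: 0% = growth of vehicle-only control cultures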; details: S. cerevisiae CLN2oe strain, active compounds read high
Method in brief: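 Values reflect how much compound exposure reduced yeast growth, referenced to vehicle-exposed cells. Assay organism is a strain with a defined genetic change affecting cell-cycle control.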

[4] = NCI Yeast Anticancer Drug Screen. Data for the bub3 strain (AID 167); details: S. cerevisiae bub3 mutant strain, active compounds read high
Method in brief: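 Inhibition values come from growth of compound-treated mutant yeast normalised to vehicle-treated controls.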

[5] = NCI Yeast Anticancer Drug Screen. Data for the wt2 strain (AID 169);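 further: 0% = growth of vehicle-treated yeast cultures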; details: S. cerevisiae wt2 strain growth inhibition, active compounds read high
Method in brief: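 Values express reduction in yeast growth under compound treatment, referenced to vehicle-treated cells.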

[6] = NCI Yeast Anticancer Drug Screen. Data for the mlh1 strain (AID 171);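 further: 0% = growth of vehicle-treated control cultures of the same strain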; details: S. cerevisiae mlh1 strain growth inhibition, active compounds read high
Method in brief: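 Steps: expose the defined-mutant yeast strain to compound; expose a parallel culture to vehicle; measure growth; express compound effect as inhibition relative to the vehicle culture.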

[7] = NCI Yeast Anticancer Drug Screen. Data for the sgs1 strain (AID 173);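 further: 0% = growth of vehicle-only control cultures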; details: S. cerevisiae sgs1 mutant, active compounds read high
Method in brief: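 Treat defined-mutant yeast with compound; measure growth; calculate inhibition relative to vehicle-treated cells.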

[8] = NCI Yeast Anticancer Drug Screen. Data for the mlh1 rad18 strain (AID 175); details: S. cerevisiae mlh1 rad18 strain growth inhibition, active compounds read high
Method in brief: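 Test agents were incubated with a yeast strain of defined genotype (DNA damage repair defect). Inhibition of growth was derived by comparison with vehicle-exposed cultures.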

[9] = NCI Yeast Anticancer Drug Screen. Data for the wt1 strain (AID 149);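 further: 0% = growth of vehicle-treated wt1 cultures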; details: S. cerevisiae wt1 strain (SPY 50644) growth inhibition, active compounds read high
Method in brief: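 Vehicle-normalised growth inhibition; strain wt1; compound exposure.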

[10] = NCI Yeast Anticancer Drug Screen. Data for the rad50EPP+ strain (AID 151);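 further: 0% = growth of vehicle-treated control cultures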; details: S. cerevisiae rad50 mutant strain, active compounds read high
Method in brief: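 Exposing the rad50EPP+ strain to each compound, growth was compared with vehicle-only cultures to give inhibition.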

[11] = NCI Yeast Anticancer Drug Screen. Data for the rad50 strain (AID 155);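 further: 0% = growth of vehicle-only cultures of the same strain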; details: S. cerevisiae rad50 strain growth inhibition, active compounds read high
Method in brief: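 A DNA repair-deficient yeast mutant serves as the test organism; compound-induced growth inhibition is calculated against vehicle-treated cells.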

[12] = NCI Yeast Anticancer Drug Screen. Data for the mec2-1 strain (AID 157); details: S. cerevisiae mec2-1 strain, active compounds read high
Method in brief: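 Readout is yeast growth inhibition, normalised to vehicle-treated controls, in the mec2-1 strain exposed to compound.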

[13] = NCI Yeast Anticancer Drug Screen. Data for the cln2 rad14 strain (AID 165);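 further: 0% = growth equal to vehicle treated cultures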; details: S. cerevisiae cln2 rad14 strain, active compounds read high
Method in brief: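 Relative to vehicle controls, growth inhibition of compound-treated cln2 rad14 yeast was recorded.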

[14] = NCI Yeast Anticancer Drug Screen. Data for the rad18 strain (AID 177); details: S. cerevisiae rad18 mutant growth inhibition, active compounds read high
Method in brief: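 A genetically defined yeast mutant impaired in DNA damage repair was treated with test compounds, then its growth was measured against cultures receiving vehicle alone.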

[15] = NCI Yeast Anticancer Drug Screen. Data for the mgt1 strain (AID 153); details: S. cerevisiae mgt1 mutant growth inhibition, active compounds read high
Method in brief: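 Genetically defined yeast (mgt1) treated with compound; inhibition of growth expressed against vehicle-treated controls.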

[16] = at 5.0 µM (retest, dose inferred, filed as 0.5)
[17] = at 50.0 µM (retest, dose inferred, filed as 5.0)

Measured: growth inhibition

NCC(O)CSCc1ccc(Cl)cc1 (stereo not drawn)
active: [4]; at 50.0 µM 74.1% | [8]; at 50.0 µM 82.8%
inactive: [1]; at 100.0 µM 34% | [2]; [16] -7% | [2]; [17] 25% | [2]; at 50.0 µM 31% | [3]; at 1.2 µM -2% | [3]; at 3.7 µM 0% | [3]; at 11.0 µM -2% | [3]; at 33.0 µM 0% | [3]; at 100.0 µM 28% | [4]; at 1.2 µM -2% | [4]; at 3.7 µM -2% | [4]; [16] -13% | [4]; at 11.0 µM 1% | [4]; at 33.0 µM 20% | [4]; [17] 64% | [4]; at 100.0 µM 42% | [5]; at 1.2 µM -6% | [5]; at 3.7 µM -9% | [5]; at 11.0 µM -4% | [5]; at 33.0 µM 1% | [5]; at 100.0 µM -8% | [6]; at 1.2 µM -5% | [6]; at 3.7 µM -4% | [6]; at 11.0 µM -4% | [6]; at 33.0 µM -1% | [6]; at 100.0 µM 22% | [7]; at 1.2 µM -9% | [7]; at 3.7 µM 12% | [7]; at 11.0 µM -16% | [7]; at 33.0 µM 7% | [7]; at 100.0 µM 42% | [8]; [16] -5% | [8]; [17] 18%

Cc1ccc(Nc2n[nH]c(=S)s2)cc1C
inactive: [9]; at 1.2 µM -23% | [9]; at 3.7 µM -22% | [9]; at 11.0 µM -19% | [9]; at 33.0 µM 1% | [10]; at 1.2 µM -7% | [10]; at 3.7 µM -5% | [10]; at 11.0 µM -21% | [10]; at 33.0 µM -9% | [10]; at 100.0 µM 48% | [11]; at 1.2 µM 14% | [11]; at 3.7 µM 17% | [11]; at 11.0 µM 21% | [11]; at 33.0 µM 54% | [12]; at 1.2 µM 1% | [12]; at 3.7 µM 0% | [12]; at 11.0 µM 10% | [12]; at 33.0 µM 11% | [12]; at 50.0 µM 67.7% | [1]; at 1.2 µM -33% | [1]; at 3.7 µM -29% | [1]; at 11.0 µM -17% | [1]; at 33.0 µM 65% | [2]; [16] 5% | [3]; at 1.2 µM 3% | [3]; at 3.7 µM -8% | [3]; at 11.0 µM -5% | [3]; at 33.0 µM -10% | [13]; [16] 65% | [4]; at 1.2 µM 6% | [4]; at 3.7 µM 12% | [4]; [16] 38% | [4]; at 11.0 µM 18% | [4]; at 33.0 µM 36% | [5]; at 1.2 µM -33% | [5]; at 3.7 µM -23% | [5]; at 11.0 µM -28% | [5]; at 33.0 µM 28% | [6]; at 1.2 µM -34% | [6]; at 3.7 µM -21% | [6]; at 11.0 µM -15% | [6]; at 33.0 µM 28% | [7]; at 1.2 µM -28% | [7]; at 3.7 µM -35% | [7]; at 11.0 µM -28% | [7]; at 33.0 µM 28% | [8]; at 50.0 µM 69.7% | [14]; at 1.2 µM 1% | [14]; at 3.7 µM -1% | [14]; at 11.0 µM 12% | [14]; at 33.0 µM 67%
active: [9]; at 100.0 µM 81% | [11]; [16] 93% | [11]; [17] 94% | [11]; at 50.0 µM 78.8% | [11]; at 100.0 µM 84% | [12]; [16] 96% | [12]; [17] 95% | [12]; at 100.0 µM 79% | [1]; at 100.0 µM 89% | [2]; [17] 90% | [3]; at 100.0 µM 76% | [13]; [17] 92% | [4]; [17] 91% | [4]; at 100.0 µM 80% | [5]; at 100.0 µM 85% | [6]; at 100.0 µM 83% | [7]; at 100.0 µM 77% | [8]; [16] 99% | [8]; [17] 99% | [14]; at 100.0 µM 87%

[O-]c1c2cc(-[n+]3c(-c4ccccc4)cc(-c4ccccc4)cc3-c3ccccc3)cc1COCCOCCOCCOCCOC2
active: [15]; at 100.0 µM 82% | [11]; at 100.0 µM 80% | [12]; at 100.0 µM 77% | [1]; at 100.0 µM 81% | [3]; at 100.0 µM 77% | [5]; at 100.0 µM 82% | [6]; at 100.0 µM 87% | [7]; at 100.0 µM 71% | [8]; [17] 70% | [8]; at 50.0 µM 72.2%
inactive: [10]; at 1.2 µM -1% | [10]; at 3.7 µM 0% | [10]; at 11.0 µM 5% | [10]; at 33.0 µM 31% | [10]; at 100.0 µM 66% | [15]; at 1.2 µM -7% | [15]; at 3.7 µM -2% | [15]; at 11.0 µM -13% | [15]; at 33.0 µM 10% | [11]; at 1.2 µM 1% | [11]; at 3.7 µM -2% | [11]; [16] -5% | [11]; at 11.0 µM 0% | [11]; at 33.0 µM 17% | [11]; [17] 35% | [11]; at 50.0 µM 59.1% | [12]; at 1.2 µM -5% | [12]; at 3.7 µM -4% | [12]; [16] -7% | [12]; at 11.0 µM -2% | [12]; at 33.0 µM 4% | [12]; [17] 31% | [12]; at 50.0 µM 33% | [1]; at 1.2 µM 1% | [1]; at 3.7 µM 1% | [1]; at 11.0 µM 1% | [1]; at 33.0 µM 9% | [2]; [16] -11% | [2]; [17] 20% | [2]; at 50.0 µM 31.6% | [3]; at 1.2 µM -6% | [3]; at 3.7 µM 1% | [3]; at 11.0 µM -3% | [3]; at 33.0 µM -6% | [13]; [16] -31% | [13]; [17] 12% | [13]; at 50.0 µM 17.1% | [4]; at 1.2 µM -4% | [4]; at 3.7 µM -6% | [4]; [16] -19% | [4]; at 11.0 µM -4% | [4]; at 33.0 µM -8% | [4]; [17] 10% | [4]; at 50.0 µM 21.7% | [4]; at 100.0 µM 30% | [5]; at 1.2 µM -2% | [5]; at 3.7 µM -3% | [5]; at 11.0 µM -2% | [5]; at 33.0 µM 18% | [6]; at 1.2 µM -1% | [6]; at 3.7 µM -1% | [6]; at 11.0 µM -2% | [6]; at 33.0 µM 12% | [7]; at 1.2 µM -4% | [7]; at 3.7 µM -2% | [7]; at 11.0 µM -1% | [7]; at 33.0 µM 18% | [8]; [16] 0%
